Inconclusive results are not listed. Activity calls are given as the source filed them. How the source made its calls, unless noted: active means hit-call score of the fitted dose curve at least 0.9, where 1 is the maximum; inconclusive means response in the unintended direction; inactive means score below 0.9.
Tests used:
[1] = TOX21_p53_BLA_p2_viability: Viability Assessment in the Tox21 HCT-116 p53 Agonism Beta-lactamase Assay, Phase 2 (AID 2283591);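 further: actives lower the ATP signal meaning cytotoxicity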
In short: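 Cytotoxicity readout: CellTiter-Glo ATP luminescence, 30 min at room temperature, after the beta-lactamase read. Cells were HCT116 exposed 16 h at 37C to compounds pin-transferred at 217-fold dilution from DMSO stocks.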

[2] = molecular target: Cellular tumor antigen p53 (Homo sapiens) (UniProt P04637); experiment: TOX21_p53_BLA_p2_ratio: Tox21 HCT-116 p53 Agonism Beta-lactamase Assay, Ratio, Phase 2 (AID 2283592)
In short: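 Read-out is the blue/green (460/530 nm, 405 nm excitation) ratio after 2 h CCF4-AM loading, fitted as gain versus DMSO. Compounds, pinned at 217-fold dilution from DMSO stocks, stayed 16 h on HCT-116 beta-lactamase reporter cells seeded 5 h earlier.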

[3] = molecular target: Cellular tumor antigen p53 (Homo sapiens) (UniProt P04637); experiment: TOX21_p53_BLA_p3_ratio: Tox21 HCT-116 p53 Agonism Beta-lactamase Assay, Ratio, Phase 3 (AID 2283596)
In short: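 Cells were seeded at 4000/well, rested 5 h at 37C, then dosed with DMSO compound solutions (217-fold dilution) for 16 h. CCF4-AM substrate was loaded for 2 h at room temperature, and the 460/530 nm emission ratio was fitted for gain of signal versus DMSO.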

[4] = TOX21_p53_BLA_p4_viability: Viability Assessment in the Tox21 HCT-116 p53 Agonism Beta-lactamase Assay, Phase 4 (AID 2283597);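 further: hits lower the luminescence signal meaning cytotoxicity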
In short: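 Cytotoxicity as reduced cellular ATP (CellTiter-Glo luminescence, 30 min room temperature), measured in the same wells following the CCF4 FRET p53 reading. Human HCT-116 cells received compounds in DMSO (217-fold dilution) for 16 h.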

[5] = molecular target: Cellular tumor antigen p53 (Homo sapiens) (UniProt P04637); experiment: TOX21_p53_BLA_p5_ratio: Tox21 HCT-116 p53 Agonism Beta-lactamase Assay, Ratio, Phase 5 (AID 2283599)
In short: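 Beta-lactamase reporter ratio (blue 460 nm over green 530 nm, 405 nm excitation) after 2 h CCF4-AM loading, in HCT-116 cells exposed 16 h at 37 C to compounds pinned at 217-fold dilution. Increases relative to DMSO baseline scored.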

[6] = TOX21_p53_BLA_p5_viability: Viability Assessment in the Tox21 HCT-116 p53 Agonism Beta-lactamase Assay, Phase 5 (AID 2283600)
In short: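 Viability came from CellTiter-Glo ATP luminescence, read after 30 min at room temperature. Before this, HCT-116 p53-bla cells (4000/well) had 16 hours of compound exposure at 37C, with DMSO stocks diluted 217-fold on transfer.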

[7] = molecular target: Cellular tumor antigen p53 (Homo sapiens) (UniProt P04637); experiment: TOX21_p53_BLA_p4_ratio: Tox21 HCT-116 p53 Agonism Beta-lactamase Assay, Ratio, Phase 4 (AID 2283601)
In short: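 Signal is the blue/green (460nm/530nm) ratio of cleaved versus uncleaved CCF4-AM substrate, read after 2 h substrate loading. Cells were HCT116 carrying the p53-responsive beta-lactamase reporter, dosed 16 h at 37C, 5% CO2; CellTiter-Glo measured in parallel.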

[8] = molecular target: PGR (gene 5241) (UniProt P06401); experiment: TOX21_PR_BLA_Followup_Antagonist_ratio: Tox21 HEK293 Progesterone Receptor (PR) Antagonism Beta-lactamase Follow-Up Assay, Ratio (AID 2283934);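 further: PR-UAS-bla HEK293T cells stimulated with 1 nM R5020 agonist for 16 hr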
In short: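 Readout is the blue/green (ch2/ch1) substrate cleavage ratio after 2 hours at room temperature, following 16 hr co-treatment of PR-bla HEK293T cells with compound and 1nM promegestone. Multiplexed CellTiter-Glo viability flags cytotoxicity; DMSO baseline.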

[9] = TOX21_PR_BLA_Followup_Agonist_viability: Viability Assessment in the Tox21 HEK293 Progesterone Receptor (PR) Agonism Beta-lactamase Follow-Up Assay (AID 2283935);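 further: signal loss means lower viability so actives are cytotoxic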
In short: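 Run multiplexed with the beta-lactamase FRET read, this endpoint measures ATP by CellTiter-Glo luminescence (30 min, room temperature). PR-UAS-bla HEK293T cells received compound 6 hr after plating and were then incubated 16 hr at 37C in 2% stripped serum.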

[10] = molecular target: PGR (gene 5241) (UniProt P06401); experiment: TOX21_PR_LUC_Followup_Antagonist: Tox21 HEK293 Progesterone Receptor (PR) Antagonism Luciferase Follow-Up Assay (AID 2283938);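 further: curve fitted upward as signal gain over DMSO baseline despite antagonist label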
In short: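 Luminescence from ONE-Glo was measured 30 min after reagent addition, following 16 h exposure of HEK293-PR-A-luc cells (3,000/well, plated 5 h earlier) to DMSO-dissolved compounds at 37C; DMSO served as baseline.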

[11] = TOX21_PR_LUC_Followup_Antagonist_viability: Viability Assessment in the Tox21 HEK293 Progesterone Receptor (PR) Antagonism Luciferase Follow-Up Assay (AID 2283940)
In short: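 Viability counter-readout: cellular ATP measured by luciferase luminescence after 16 h compound exposure at 37C of HEK293-PR-A-luc cells, which had been cultured in charcoal-stripped serum and seeded 5 h beforehand.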

[12] = TOX21_PR_LUC_Followup_Agonist_viability: Viability Assessment in the Tox21 HEK293 Progesterone Receptor (PR) Agonism Luciferase Follow-Up Assay (AID 2283941);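 further: loss of signal means cytotoxicity so actives lower viability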
In short: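 Cytotoxicity counter-readout in the PR-A luciferase reporter line HEK293, with 16 h compound exposure at 37C after cells were cultured in charcoal-stripped serum. Cellular ATP quantified by CellTiter-Glo luminescence.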

[13] = CCTE_Harrill_HTTr_Viability_MCF7: CCTE's 6-hour Cell Viability Assessment for the High-Throughput Transcriptomics (HTTr) Platform, in MCF-7 cells cultured in DMEM + 10% fetal bovine serum, Harrill Lab (AID 2284010; active means hit-call score of the fitted dose curve at least 0.9, where 1 is the maximum; inactive means score below 0.9)
In short: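 Propidium iodide exclusion, imaged by high-content analysis, gauged viability after a six-hour exposure across eight concentrations. Cells were MCF-7 grown in DMEM with 10% fetal bovine serum; fits run in both directions against DMSO.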

[14] = CCTE_Harrill_HTTr_Apoptosis_MCF7: CCTE's 6-hour Apoptosis Assessment for the High-Throughput Transcriptomics (HTTr) Platform, in MCF-7 cells cultured in DMEM + 10% fetal bovine serum, Harrill Lab (AID 2284011; active means hit-call score of the fitted dose curve at least 0.9, where 1 is the maximum; inactive means score below 0.9)
In short: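 High-content imaging of CellEvent Caspase 3/7 Green signal follows a six-hour exposure, with eight concentrations per chemical. MCF-7 cells grown in DMEM plus 10% fetal bovine serum; activity fitted in both directions against DMSO.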

Measured: AC50

Cellular tumor antigen p53 (Homo sapiens), sequence (P04637 whole entry, looked up): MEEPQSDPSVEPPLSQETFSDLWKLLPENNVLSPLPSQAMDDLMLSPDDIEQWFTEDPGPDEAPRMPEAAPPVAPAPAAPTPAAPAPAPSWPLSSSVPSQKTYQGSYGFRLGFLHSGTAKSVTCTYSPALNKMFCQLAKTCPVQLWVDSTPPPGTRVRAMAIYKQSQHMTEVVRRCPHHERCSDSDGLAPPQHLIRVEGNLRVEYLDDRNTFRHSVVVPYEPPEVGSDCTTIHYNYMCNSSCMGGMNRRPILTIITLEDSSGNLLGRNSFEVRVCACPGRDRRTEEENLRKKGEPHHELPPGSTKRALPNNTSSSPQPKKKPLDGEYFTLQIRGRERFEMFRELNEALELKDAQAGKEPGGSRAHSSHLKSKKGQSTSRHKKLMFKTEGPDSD
PGR (gene 5241), sequence (P06401 whole entry, looked up): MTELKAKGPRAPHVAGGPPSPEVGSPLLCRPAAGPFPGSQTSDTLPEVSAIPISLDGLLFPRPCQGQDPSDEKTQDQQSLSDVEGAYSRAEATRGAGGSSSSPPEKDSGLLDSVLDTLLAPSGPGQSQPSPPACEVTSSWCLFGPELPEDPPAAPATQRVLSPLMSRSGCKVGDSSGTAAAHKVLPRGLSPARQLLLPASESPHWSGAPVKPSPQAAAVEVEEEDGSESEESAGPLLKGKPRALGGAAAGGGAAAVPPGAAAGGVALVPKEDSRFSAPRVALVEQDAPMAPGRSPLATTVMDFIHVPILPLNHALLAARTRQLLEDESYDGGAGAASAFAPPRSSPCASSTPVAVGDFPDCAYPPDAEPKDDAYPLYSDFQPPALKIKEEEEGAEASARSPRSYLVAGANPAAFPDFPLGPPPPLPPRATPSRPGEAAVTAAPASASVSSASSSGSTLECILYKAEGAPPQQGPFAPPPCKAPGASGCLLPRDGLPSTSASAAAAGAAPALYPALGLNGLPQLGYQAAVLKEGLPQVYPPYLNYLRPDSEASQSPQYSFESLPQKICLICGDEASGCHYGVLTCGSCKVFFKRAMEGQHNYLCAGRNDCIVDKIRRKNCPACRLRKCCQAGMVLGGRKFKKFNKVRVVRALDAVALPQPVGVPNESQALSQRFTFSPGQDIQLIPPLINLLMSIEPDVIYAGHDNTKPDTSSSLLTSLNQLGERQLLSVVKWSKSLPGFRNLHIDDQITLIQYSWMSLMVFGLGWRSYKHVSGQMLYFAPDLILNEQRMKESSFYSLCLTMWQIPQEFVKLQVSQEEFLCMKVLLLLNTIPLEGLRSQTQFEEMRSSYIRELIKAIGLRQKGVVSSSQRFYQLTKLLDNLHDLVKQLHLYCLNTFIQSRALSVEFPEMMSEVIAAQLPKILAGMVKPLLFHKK

CCc1ccc2c(c1)N(CC(C)CN(C)C)c1ccccc1S2 (configuration not stated)
active: [1] 38.7 µM | [4] 36.2 µM
inactive: [2] | [3] | [5] | [6] | [7]

NCC(O)CC(=O)O (configuration not stated)
inactive: [1] | [2] | [3] | [4] | [5] | [7]

CC1(C)CCC(C)(C)c2cc(NC(=O)c3ccc(C(=O)O)cc3)ccc21
inactive: [2] | [8] | [9] | [10] | [11] | [12]
active: [1] 36.6 µM | [3] 39.1 µM | [4] 36.1 µM | [5] 44.2 µM | [6] 43.5 µM | [7] 44.7 µM

O=NN(CCCl)C(=O)NCCCl
inactive: [1] | [2] | [3] | [4] | [5] | [7]

N#Cc1ccc2c(c1)N(CCCN1CCC(O)CC1)c1ccccc1S2
inactive: [1] | [3] | [4] | [6]
active: [2] 40.4 µM | [5] 35.4 µM | [7] 25.1 µM

NC(=O)c1cc[n+](CC2=C(C(=O)O)N3C(=O)[C@@H](NC(=O)[C@@H](c4ccccc4)S(=O)(=O)[O-])[C@H]3SC2)cc1
inactive: [1] | [2] | [3] | [4] | [5] | [7]

N#C/C(=C1\SCC(c2ccccc2Cl)S1)n1ccnc1 (configuration not stated)
inactive: [1] | [2] | [3] | [4] | [5] | [7]

CS(=O)(=O)c1ccc([C@@H](O)[C@@H](CO)NC(=O)C(Cl)Cl)cc1
inactive: [1] | [2] | [3] | [4] | [5] | [6] | [7]

CC(C)(C)OCC1CO1 (configuration not stated)
inactive: [1] | [2] | [3] | [5] | [6]

COc1cc2c(c(OC)c1OC)-c1c(cc3c(c1OC)OCO3)C[C@@H](C)[C@](C)(O)C2
inactive: [1] | [2] | [3] | [4] | [7]

CC(C)(C)NCCNC(C)(C)C
inactive: [1] | [2] | [3] | [4] | [6] | [7]

CCOC(=O)c1c[nH]c2cc(OCC(C)C)c(OCC(C)C)cc2c1=O
inactive: [1] | [2] | [3] | [5] | [6]

CCCCCCCCCCCCCCCCCCOCC(O)CO (configuration not stated)
inactive: [1] | [2] | [3] | [5] | [6]

NCC[C@H](O)C(=O)N[C@@H]1C[C@H](N)[C@@H](O[C@H]2O[C@H](CN)CC[C@H]2N)[C@H](O)[C@H]1O[C@H]1O[C@H](CO)[C@@H](O)[C@H](N)[C@H]1O
inactive: [1] | [2] | [3] | [4] | [7]

N.N.O=C([O-])C1(C(=O)[O-])CCC1.[Pt+4]
inactive: [1] | [2] | [3] | [5]

NC(=S)N/N=C/c1cccnc1
inactive: [1] | [2] | [3] | [4] | [7]

Cc1ccccc1OCC1CO1 (configuration not stated)
inactive: [1] | [2] | [3] | [4] | [6] | [7]

C1CCC2OC2C1 (configuration not stated)
inactive: [1] | [2] | [3] | [4] | [6] | [7]

CC(CCc1ccccc1)NCC(O)c1ccc(O)c(C(N)=O)c1 (configuration not stated)
inactive: [1] | [2] | [3] | [4] | [6] | [7] | [13] | [14]

CCCCC(=O)O[C@H]1CC[C@H]2[C@@H]3CCc4cc(O)ccc4[C@H]3CC[C@]12C
inactive: [1] | [2] | [3] | [4] | [7]

CC(=O)N[C@H]1[C@H]([C@H](O)[C@H](O)CO)OC(C(=O)O)=C[C@@H]1N=C(N)N
inactive: [1] | [2] | [3] | [4] | [6] | [7]

O=C(O)c1ccccc1OP(=O)(O)O
inactive: [1] | [2] | [3] | [4] | [7]

CCOC(=O)Cc1cccc(-c2cc(CCCCCCc3ccc(O[C@H]4O[C@H](COC(C)=O)[C@@H](OC(C)=O)[C@H](OC(C)=O)[C@@H]4OC(C)=O)c(-c4cccc(CC(=O)OCC)c4)c3)ccc2O[C@H]2O[C@H](COC(C)=O)[C@@H](OC(C)=O)[C@H](OC(C)=O)[C@@H]2OC(C)=O)c1
inactive: [1] | [2] | [3] | [4] | [7]

C[C@@H]1O[C@@H](OC[C@H]2O[C@@H](Oc3c(-c4ccc(OCCO)c(OCCO)c4)oc4cc(OCCO)cc(O)c4c3=O)[C@H](O)[C@@H](O)[C@@H]2O)[C@H](O)[C@H](O)[C@H]1O
inactive: [1] | [2] | [3] | [4] | [7]

Cc1c(NC(=O)c2cccnc2)c(=O)n(-c2ccccc2)n1C
inactive: [1] | [2] | [3] | [5] | [6]

CC[N+](CC)(CC)CCC(O)(c1ccccc1)C1CCCCC1 (configuration not stated)
inactive: [1] | [2] | [3] | [4] | [6] | [7]

CC1CC(C)C(=O)C1=O (configuration not stated)
inactive: [1] | [2] | [3] | [5]

N#Cc1c(N(CC(=O)O)CC(=O)O)sc(C(=O)O)c1CC(=O)O
inactive: [1] | [2] | [3] | [5]

C[C@@H]1C[C@H]2[C@@H]3CCC4=CC(=O)C=C[C@]4(C)[C@@]3(F)[C@@H](O)C[C@]2(C)[C@@]1(O)C(=O)COC(=O)c1cccc(S(=O)(=O)O)c1
inactive: [1] | [2] | [3] | [5]

O=c1[nH]c2cc(C(F)(F)F)c(N3CCOCC3)cc2n(CP(=O)(O)O)c1=O
inactive: [1] | [2] | [3] | [4] | [7]

COc1ccc(C(=O)c2ccc(OC)cc2O)c(O)c1
inactive: [1] | [2] | [3] | [4] | [7]

C=C(C)C(=O)OCCC[Si](Cl)(Cl)Cl
inactive: [1] | [2] | [3] | [4] | [6] | [7]

— PubChem BioAssay (EPA / NIEHS)
